Source: PubChem BioAssay AID686978 (National Center for Advancing Translational Sciences (NCATS), 2013)
In all, about 420,000 compounds went through this assay and about 64,000 (15%) were called active. Inconclusive results (about 27%) are left out. Calls follow the shape of the dose curve; as a rule, active = well fitted inhibition curve with a large enough effect; inconclusive = small, poorly fitted or top-dose-only effect; inactive = flat fitted curve, though single readings scatter. The list is a sample of the results.

Assay: qHTS for Inhibitors of human tyrosyl-DNA phosphodiesterase 1 (TDP1): qHTS in cells in absence of CPT; also: nearly all actives have a fitted effect of over 55% in size
Details: DT40 Tdp1-/- hTDP1 cells, no CPT, ATP luminescence, 48 h; activity change, negative = growth inhibition: at 46.2 µM (top of the series)
Summary of the method: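 Camptothecin absent (DMSO only). Human TDP1-complemented DT40 knockout cells, 400 cells/well, 37 °C for minimum 48 hr; ATP measured via CellTiter-Glo, 30 min dark incubation, luminescence.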
% is scaled to controls: 0 for no effect and ±100 for the full control effect; potency is read from the fitted curve at half-maximal effect.

Structure (SMILES) | activity change, negative = growth inhibition | Potency
Cc1cccc(C)c1NC(=O)Nc1ccccc1-n1ccnc1 | 2.52% (inactive) | 
O=C1NC(O)CCN1C1CC(O)C(CO)O1 (stereo unspecified) | -5.27% (inactive) | 
Cc1ccc(S(=O)(=O)N2CCOCC2)cc1C(=O)NCc1ccc(F)cc1 | -15.7% (inactive) | 
OCCNc1nc(Nc2ccc(Cl)c(Cl)c2)nc2ccccc12 |  | 16.4 µM (active)
Cc1ccc(S(=O)(=O)NC2CCCCCC2)cc1 | -3.72% (inactive) | 
Cc1ccc(NC(=O)c2cn3c4c(ccc(Cl)c4c2=O)OC(C)C3)cc1C (stereo unspecified) | -2.41% (inactive) | 
O=C(NCCN1CCOCC1)c1cc(-c2cccs2)nc2ccccc12 | -17.6% (inactive) | 
Cc1ncc([N+](=O)[O-])n1CCOC(=O)c1ccc(Br)cc1 | -19.1% (inactive) | 
CSc1nnc(CNC(=O)c2ccccc2)n1-c1ccc(F)cc1 | 0.927% (inactive) | 
CCOc1ccc(C(CC(=O)O)NC(=O)COc2ccccc2)cc1 (stereo unspecified) | -10% (inactive) | 
CN(c1ccccc1)S(=O)(=O)c1cccc(NC(=O)Cc2ccc(Cl)cc2)c1 |  | 23.1 µM (active)
O=C(Nc1ccccc1F)c1ccccc1-c1ccccc1 | -13.5% (inactive) | 
O=C(c1ccccc1)c1cccn1CC(=O)N1CCN(c2ccc(F)cc2)CC1 | -25.7% (inactive) | 
CCCC(=O)Nc1nc2ccc(NC(=O)c3cccnc3)cc2s1 |  | 9.2 µM (active)
COc1cc(NS(=O)(=O)c2ccc(NC(C)=O)cc2)cc(OC)c1 |  | 8.2 µM (active)
COc1ccccc1NC(=O)COC(=O)COc1ccccc1F | -3.57% (inactive) | 
COc1ccccc1CNc1ncnc2ccc(-c3ccc4c(c3)OCO4)cc12 | -26.4% (inactive) | 
Cc1ccc(C)c(NC(=O)c2cc(-c3cc(C)cc(C)c3O)n[nH]2)c1 |  | 13 µM (active)
O=C(c1ccc(N2CCCC2=O)cc1)N1CCN(c2ccc(C(F)(F)F)cc2[N+](=O)[O-])CC1 |  | 2.31 µM (active)
O=C(O)CCCN1C(=O)C2C3c4ccccc4C(c4ccccc43)[C@@H]2C1=O (stereo partly specified) | 9.38% (inactive) | 
Cc1nnc(SCC(=O)NCc2ccccc2Cl)c2nn(-c3ccccc3)c(C)c12 |  | 23.1 µM (active)
CCCC(=O)N=c1sc2cccc(F)c2n1C | -6.66% (inactive) | 
COc1ccccc1CNc1nccn(-c2ccc(F)cc2)c1=O | -25.6% (inactive) | 
COCCNC(=S)N1CCC(NC(=O)C23CC4CC(CC(C4)C2)C3)CC1 | -11.4% (inactive) | 
Cc1cccc(C)c1OCC(O)CN1CCCCC1 (stereo unspecified) | 4.81% (inactive) | 
COCCCNc1nc2ccccc2nc1NS(=O)(=O)c1ccc(F)cc1 | -1.47% (inactive) | 

Structure (SMILES) | activity change, negative = growth inhibition | Potency
CCC(C)C1(C2CCCC2)NC(=O)NC1=O (stereo unspecified) | -8.57% (inactive) | 
OC(CBr)C[n+]1cccc2cc(Br)ccc21 (stereo unspecified) |  | 11.2 µM (active)
COc1ccc(C)cc1-n1c(-c2ccc(C)cc2)cc2c1CC(C)(C)CC2=O |  | 8.2 µM (active)
COc1ccc(CN2CCNC(=O)C2CC(=O)NCc2cn[nH]c2-c2ccccc2)c(F)c1 (stereo unspecified) | -16.8% (inactive) | 
CCC(=O)OCc1c(C(F)(F)F)nn(C)c1Oc1cccc(C(F)(F)F)c1 | 16.5% (inactive) | 
CCC1=Nc2cc(C(=O)NCC(C)c3ccccc3)ccc2Sc2ccc(C)cc21 (stereo unspecified) |  | 23.1 µM (active)
Cc1cccc(NC(=S)N2CCC(O)CC2)c1C | 3.36% (inactive) | 
S=C(NCc1ccco1)NCc1ccccc1Cl | 13.1% (inactive) | 
Cc1cc(C)cc(NC(=O)CSc2ccccc2)c1 | -21.9% (inactive) | 
CC1(C)CC(N(Cc2ccccc2)C(=O)Cc2ccccc2)CCO1 (stereo unspecified) | -15.1% (inactive) | 
CC(=O)NCC(=O)N1CCC(n2nccc2NC(=O)CCCc2ccccc2)CC1 | -7.46% (inactive) | 
Cc1ccc(OCC(=O)Nc2ccc(-c3nc4ncccc4o3)cc2)cc1 | -27.8% (inactive) | 
Nc1nc(C23CC4CC(CC(C4)C2)C3)cs1 | -15.4% (inactive) | 
CCCCn1nnnc1C(c1ccccc1)N1CCN(c2ccccc2OC)CC1 (stereo unspecified) |  | 20.6 µM (active)
COCCNC(=O)CSc1nc2sccc2c(=O)n1-c1ccccc1 | -14% (inactive) | 
COCCCn1c(=O)/c(=C/c2ccccc2OC(C)C)s/c1=C(\C#N)C(=O)Nc1ccc(C(=O)O)cc1 |  | 20.6 µM (active)
C[C@H]1CC[C@]2(O[C@@H](CCO)C[C@@H](O)[C@@H]2O)O1 |  | inactive
COc1cc(C(O)c2nc3ccccc3n2C)cc(OC)c1OC (stereo unspecified) |  | 18.4 µM (active)
O=C(CCc1ccccc1)NNc1ccc(F)cc1 | -26.9% (inactive) | 
Cc1ccccc1N1CCN(C2CCCN(C(=O)c3ocnc3C)C2)CC1 (stereo unspecified) | -25.4% (inactive) | 
COc1cccc(NC(=O)CS(=O)(=O)c2cn(CC(=O)N3CCOCC3)c3ccccc23)c1 | 0.349% (inactive) | 
C[C@]12c3[nH]c4ccc(Cl)cc4c3CCN1C(=O)[C@@H](CC(=O)NCCCn1ccnc1)C[C@@H]2C(=O)N1CCOCC1 | -13.3% (inactive) | 
CCN(CC)CCn1c2ccc(Cl)cc2c2nc(C)sc21 |  | 23.1 µM (active)
CCOc1ccc(C(C(=O)NCCOC)N(CCOC)C(=O)CCC(=O)Nc2ccccn2)cc1 (stereo unspecified) | -22.5% (inactive) | 
CC1C(=O)Nc2ccccc2N1C(=O)c1ccc(F)cc1F (stereo unspecified) | -0.847% (inactive) | 
Cn1nnnc1SCC(=O)Nc1ccccc1C(=O)NC1CC1 | 9.22% (inactive) | 

Structure (SMILES) | activity change, negative = growth inhibition | Potency
COC(=O)[C@@H]1CCCN1C(=O)c1cc(COc2cccc3cccnc23)on1 | -10.1% (inactive) | 
COc1cccc(CNCCSc2nnnn2C)c1OCc1ccccc1Cl |  | 20.6 µM (active)
CC(C)C[C@H](NC(=O)C1CCC(CNC(=O)[C@@H]2CCCN2C(=O)OC(C)(C)C)CC1)C(=O)O (stereo partly specified) | -8.04% (inactive) | 
Cc1cc(Nc2ccccc2)n(C(=O)c2ccc(N)cc2)n1 | -5.11% (inactive) | 
CCCS(=O)(=O)C(=C1Nc2ccccc2N1)S(=O)(=O)CCC | -3.88% (inactive) | 
COc1ccccc1-c1nnc(-c2ccc(F)cc2)o1 | -26.4% (inactive) | 
CCN1CCC(=NNC(=O)c2ccc(C)c([N+](=O)[O-])c2)CC1 | -6.49% (inactive) | 
CCN(CC(=O)NCc1ccc(Cl)cc1)C(=O)c1c(C)noc1C | -2.22% (inactive) | 
CC(C)Oc1ccc(CNC(=O)C2CCN(c3nc4ccccc4n(C)c3=O)CC2)cc1 | -15.9% (inactive) | 
CC1(C)NC(=O)N(CCOc2cccc(Oc3ccccc3)c2)C1=O | -8.49% (inactive) | 
Cc1noc(C)c1-c1nccc(N2CCOCC2)n1 | -3.85% (inactive) | 
CCc1cc2c(cc3c(=O)n(CC(=O)N4CCN(c5cc(Cl)ccc5C)CC4)nc(CC)n32)s1 | -27.1% (inactive) | 
CCc1ccc(N(C(=O)c2csnn2)C(C(=O)NC2CCCCC2)c2ccncc2)cc1 (stereo unspecified) | -12.5% (inactive) | 
O=C(CSc1nnc(CN2CCCC2)n1-c1ccc(F)cc1)c1ccc2c(c1)OCO2 |  | 20.6 µM (active)
Cc1cc(C)c(C#N)c(SCS(=O)c2ccc(C(C)(C)C)cc2)n1 (stereo unspecified) | -24.8% (inactive) | 
CN(CCC(=O)Nc1cc(S(=O)(=O)N(C)C)ccc1Cl)CC(=O)Nc1ccc(F)cc1 | -29.5% (inactive) | 
COCCn1c(=O)c(-c2cccs2)nc2cncnc21 | -1.68% (inactive) | 
Cc1cccc(N=C2NC(=O)CS2)c1C | 3.53% (inactive) | 
COC(=O)[C@@H]1C[C@@]2(O)[C@H](O)[C@H](O)[C@H](O)C[C@H]2N1Cc1ccc(C)s1 | 2.33% (inactive) | 
Cc1ccc(F)cc1NC(=O)c1cccc(N(C)C)c1 | -1.61% (inactive) | 
c1ccc(CN=C2Nc3ccccc3CS2)nc1 | -15.1% (inactive) | 
Cc1ccc(OCc2nnc(NC(=O)OCC(C)C)s2)cc1 | -6.38% (inactive) | 
O=S(=O)(c1cccc(-c2nnc3n2CCCCC3)c1)N1CCOCC1 | -7.8% (inactive) | 
c1ccc(CCn2nnnc2CN2CCN(C3CCCC3)CC2)cc1 | -3.23% (inactive) | 
O=C(O)C#Cc1cccc2ccccc12 |  | inactive
COc1ccc(NC(=O)CSc2nnc(-c3nnn(-c4ccc(F)cc4)c3C)o2)cc1 | -26.3% (inactive) | 

Structure (SMILES) | activity change, negative = growth inhibition | Potency
Cc1sc2c(c1C)c(=O)n(-c1ccccc1)c1nncn21 | -26.5% (inactive) | 
CN1OC[C@@H]2CN(C(=O)C(C)(C)C)[C@H](c3ccc(-n4ccnc4)cc3)C[C@@H]21 | 0.376% (inactive) | 
CCC1(CC)C(=O)C2=C3C1[C@H](C(=O)OC)C=C(C(=O)OC)C[C@H]3[C@H]1C(=O)N(Cc3ccccc3)C(=O)[C@H]1[C@H]2C (stereo partly specified) |  | 16.4 µM (active)
Cc1ccc(S(=O)(=O)n2nc(C)c(S(=O)(=O)N3CCCCCC3)c2C)cc1 | -4.52% (inactive) | 
Cc1cc(/C=N/Nc2ccc([N+](=O)[O-])cn2)c(C)n1-c1cccc(C(=O)O)c1 | 13.9% (inactive) | 
Cc1cccc(OCC(O)CN2CCN(CCN3C(=O)c4cccc5cccc(c45)C3=O)CC2)c1C (stereo unspecified) |  | 25.9 µM (active)
CC(C)NS(=O)(=O)c1ccc(CCC(=O)N2CCOCC2)cc1 | 4.33% (inactive) | 
C/C(CC(=O)N1CCN(C=O)CC1)=N\NC(=O)c1ccc(Br)cc1 | -7.46% (inactive) | 
O=C(Nc1ccccc1-c1nnn(CC(=O)N2CCN(c3ccccc3)CC2)n1)c1cccs1 |  | 23.1 µM (active)
Cn1cc(Cl)c(C(=O)NNC(=S)Nc2cccc(Cl)c2)n1 | 9.94% (inactive) | 
Cc1ccnc(NS(=O)(=O)c2ccc(NC(=O)c3ccc(S(=O)(=O)N4CCOCC4)cc3)cc2)n1 | -8.99% (inactive) | 
COc1ccc(Nc2nc(=O)[nH]nc2C)cc1 | -0.528% (inactive) | 
CC(=O)c1ccc(OCCN2CCOCC2)cc1 | -1.61% (inactive) | 
O=C(N/N=C\c1cccc(Br)c1)c1ccccc1-n1cccc1 | -14% (inactive) | 
CCN(CC)S(=O)(=O)c1cccc(C(=O)NCC(=O)OCC(=O)NCc2ccccc2)c1 | -25.2% (inactive) | 
O=C(CSCc1ccccc1Cl)NNC(=O)c1ccccc1 | -16% (inactive) | 
O=C1NCC(Nc2ccccc2)C(=O)N1 (stereo unspecified) | 12.2% (inactive) | 
CC12CCCCC1=CC(=O)CC2 (stereo unspecified) | -2.63% (inactive) | 
COc1ccc(Nc2cc(C)nc(-n3nc(C)cc3C)n2)cc1 |  | 0.184 µM (active)
CCOc1cc(/C=N/NC(=O)OC)ccc1OCCSc1ccc(Cl)cc1 | -27.1% (inactive) | 
O=C(CSc1nnc(-c2ccccc2)o1)N1CCOCC1 | -12.2% (inactive) | 
O=C(O[C@@H]1[C@H](Cc2ccccc2)NS(=O)(=O)[C@H]2C[C@@H]3C=C[C@]12O3)c1ccccc1Br |  | 16.4 µM (active)
O=C(Nc1ncccc1O)c1ccc(S(=O)(=O)N2CCCC2)cc1 |  | 18.4 µM (active)
